Results as given in PubChem BioAssay AID2401 (Southern Research Specialized Biocontainment Screening …, 2010).
Out of some 2,200 compounds screened, about 530 (24%) were called active.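 Rule for the calls: active = inhibition above a set limit at one or more concentrations of the dose series; inactive = inhibition under that limit at every dose.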 Not all results are given here. Entries with a potency or affinity are not part of this list.

Test: nmpC-GFP reporter counter-screen in S. Typhimurium, dose response, counter-screen for PhoP regulon inhibitor project, Salmonella Typhimurium, GFP fluorescence (AID 2401);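 note: S. typhimurium with Mg-insensitive nmpC-GFP reporter grown at 10 µM Mg2+; drop in reporter fluorescence reflects general culture growth inhibition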
Conditions: 4 h; series mostly up to 150 µM

Compound	outcome
COc1ccc(C(C)C)cc1S(=O)(=O)Nc1ccc(Cl)cn1	inactive
O=C(Nc1cnc2ccccc2c1)N1CCOCC1	inactive
CN(C)S(=O)(=O)Nc1ccc(C(=O)O)cc1	inactive
c1ccc2c(C3=NNC(=NC4CCCCC4)SC3)c[nH]c2c1	inactive
O=C(CSc1nc2ccccc2o1)Nc1ccc(N2CCOCC2)cc1	inactive
CNc1nnc(-c2cccc(N(C)C)c2)s1	inactive
O=S(=O)(c1ccccc1)N(CC(O)Cn1c2ccccc2c2ccccc21)c1ccccc1 (stereo unspecified)	inactive
CCCn1c(NCCO)nc2ccccc21	inactive
COC(=O)C(CCSC)NC(=O)c1cccc([N+](=O)[O-])c1 (stereo unspecified)	inactive
Cc1ccc(CNC(=O)C2CCCN(S(=O)(=O)c3c(C)noc3C)C2)cc1 (stereo unspecified)	inactive
Cn1cccc1C(=O)OCc1csc(-c2ccccc2)n1	inactive
Nc1ccc(C(=O)OCc2nc3ccccc3[nH]2)cc1	inactive
Cc1ccc(C)n1-c1cc([N+](=O)[O-])ccc1-n1ccnc1	inactive
Cc1cc(-c2csc(NC(=O)c3ccccc3C(F)(F)F)n2)c(C)n1Cc1ccccc1	inactive
Cc1nc(NCc2ccc3c(c2)OCO3)c2oc3ccccc3c2n1	inactive
Cc1scc(C(=O)O)c1-c1c(C(=O)O)csc1C	inactive
O=[N+]([O-])c1ccccc1/C=N/N1CCN(c2ccncc2S(=O)(=O)N2CCCCC2)CC1	inactive
CCOc1ccc(C(=O)NC(=S)Nc2ccc(N3CCCCC3)cc2)cc1[N+](=O)[O-]	inactive
CCOc1ccc(CSC(=N)N)cc1[N+](=O)[O-]	inactive
CCOc1ccc(C(=O)Nc2ccccc2CC)cc1[N+](=O)[O-]	inactive
COc1nc(-c2ccccc2)ccc1-c1noc(C)n1	inactive
CCCc1cc(N2CCN(c3ccccn3)CC2)n2nc(C)c(-c3ccccc3)c2n1	inactive
CCc1ccc(CNc2ccc(O)cc2)cc1	inactive

Compound	outcome
Nc1nc(N)nc(-c2ccccc2)n1	inactive
CCn1c2ccccc2c2nnc(SCC(=O)Nc3ccc4c(c3)OCO4)nc21	inactive
CCn1c2ccccc2c2cc(NC(=O)COc3ccccc3)ccc21	inactive
CCn1cc(C(=O)O)c(=O)c2cnc(N3CCN(C(=S)NC(=O)c4ccc(Cl)cc4)CC3)nc21	inactive
CCn1cc(C(=O)OCC(=O)Nc2ccc(S(=O)(=O)N3CCCC3)cc2)c(=O)c2ccc(C)nc21	inactive
Cc1ccc(NC(=O)C(=O)NCCOc2ccccc2Cl)cc1	inactive
O=C1CC(c2ccccc2)n2nc(NC(=O)c3ccccc3)nc2N1 (stereo unspecified)	inactive
Cc1ccccc1NC(=O)c1ccc(-n2cncn2)nc1	inactive
Nc1cc(N)nc(SCC(=O)Nc2ccc3c(c2)OCCCO3)n1	inactive
Cc1nn(-c2ccc(Cl)cc2)c2[nH]c(=O)c(CNCc3ccc4c(c3)OCO4)cc12	inactive
CCCSc1nc(N2CCCC2)c2c(c1C#N)CC(C)(C)OC2	inactive
O=C(CCn1nnc(-c2cccs2)n1)NCc1ccccc1Cl	inactive
Nc1scc(-c2ccncc2)c1Cl	inactive
CN(C)c1ccnc(-n2cccc2/C=N/OCc2ccccc2)c1C#N	inactive
CCOC(=O)N1CCN(C(=O)c2cn(CC(C)C)c(=O)c3c2c2ccccc2n3C)CC1	inactive
CCOC(=O)c1cn(CC)c2cc(N3CCOCC3)c(F)cc2c1=O	inactive
Cc1cc(C)c2nc(NNC(=O)c3ccc(S(=O)(=O)N4CCc5ccccc5C4)cc3)sc2c1	inactive
Cc1ccc2nc(SCCCCOc3ccccc3)[nH]c2c1	inactive
CN(c1ccccc1)S(=O)(=O)c1cc(C(=O)Nc2nc3ccccc3[nH]2)ccc1Cl	inactive
O=C(CSc1nnnn1-c1ccccc1)CC(=O)Nc1ccc(Cl)cc1	inactive
CCn1cc(C(=O)O)c(=O)c2cc(F)c(N3CCN(C(=S)NC(=O)c4ccccc4Cl)CC3)cc21	inactive
Cc1cccc(C(=O)NC(=S)Nc2ccc(N3CCOCC3)cc2)c1	inactive
CCOC(=O)CSc1n[nH]c(NC(=O)c2cccc(C)c2)n1	inactive

Compound	outcome
CCCS(=O)(=O)N1CCCC(C(=O)N2CCN(c3ccccn3)CC2)C1 (stereo unspecified)	inactive
COc1cc(NC(=O)CSc2nnnn2Cc2ccc3c(c2)OCO3)cc(OC)c1	inactive
Cc1cccc(-n2ncc3c(NCc4ccc5c(c4)OCO5)ncnc32)c1	inactive
O=C1Nc2ccccc2C(O)(C(=O)N2CCCCC2)N1c1ccccc1 (stereo unspecified)	inactive
Cc1cccnc1N(C(=O)Nc1ccccc1)C1=NCC(C)(C)S1	inactive
Cc1nn(-c2ncc(C(F)(F)F)cc2Cl)c(=O)n1-c1cccc(Cl)c1	inactive
CCCc1ccc(C(=O)CCC(=O)O)cc1	inactive
COc1ccc(OC)c(C(C(=O)NCc2ccco2)N(C(=O)Cn2nnc3ccccc32)C(C)C)c1 (stereo unspecified)	inactive
COc1ccc(C2C=C(c3ccc(Cl)cc3)Nc3nc(NC(C)=O)nn32)cc1 (stereo unspecified)	inactive
C=CCn1c(C)cc(C(=O)CSc2nc(N)cc(N)n2)c1C	inactive
Cc1ccc(C(C(=O)NCc2ccco2)N(CCc2ccccc2)C(=O)Cn2nnc3ccccc32)o1 (stereo unspecified)	inactive
CCCOc1ccc(C(=O)CCC(=O)OCC(=O)N2CC(=O)Nc3ccccc32)cc1	inactive
CCn1cc(C(=O)O)c(=O)c2cc(F)c(N3CCN(S(=O)(=O)c4ccc(NC(C)=O)cc4)CC3)cc21	inactive
CCCOc1ccc(C(=O)N2CCCC2C(=O)O)cc1 (stereo unspecified)	inactive
O=C(CN1CCC(NC(=O)c2cccc(F)c2)CC1)NCc1ccccc1F	inactive
COc1cccc(C2C3=C(Nc4[nH]n(-c5ccccc5)c(=O)c42)c2ccccc2C3=O)c1 (stereo unspecified)	inactive
COC(=O)c1sc2ccccc2c1-n1cccc1C(=O)C(=O)Nc1ccc(Cl)cc1	inactive
COc1cccc(-n2c(SCC(=O)Nc3ccc4c(c3)CCC4)nc3ccccc3c2=O)c1	inactive
CCOC(=O)C(NC(=O)c1cccc(Cl)c1)(OCc1ccccc1)C(F)(F)F (stereo unspecified)	inactive
COc1ccccc1CC1(C)NC(=O)N(CC(=O)N2CC(C)OC(C)C2)C1=O (stereo unspecified)	inactive
Cn1c(NCc2cccs2)nc2ccccc21	inactive
COc1ccc(OC)c(S(=O)(=O)N(C)CC(=O)N2CCc3ccccc3C2)c1	inactive
CCCC(=O)c1c[nH]c(C(=O)NCCCN2CCOCC2)c1	inactive

Compound	outcome
O=S(=O)(Nc1ccc2ccccc2c1)c1ccccc1	inactive
COc1ccc(N2CCN(C(=O)Nc3ccc(S(=O)(=O)N(C)C)cc3)CC2)cc1	inactive
CCc1nc2ccccc2c2nc3ccccc3n12	inactive
COC(=O)C1C(=O)C=C(N2CCOCC2)CC1(C)C (stereo unspecified)	inactive
COC(=O)c1ccc2c(=O)n(CCN3CCOCC3)c(SCC(=O)C(C)(C)C)nc2c1	inactive
CN(C)C(=O)c1cn(N(C)c2ncc(C(F)(F)F)cc2Cl)c(=O)c2ccccc12	inactive
Cc1nc2ccccc2n1CC(=O)NCc1ccccc1	inactive
CCOc1ccc(N/C=C/C(=O)c2ccc(OC)cc2)c([N+](=O)[O-])c1	inactive
O=C(/C=C/c1ccco1)NC(=S)Nc1ccc(N2CCCC2)cc1	inactive
O=C1CSC(=S)N1c1ccc(F)cc1	inactive
O=C1N=c2ccccc2=C1c1[nH]c(=S)[nH]c1O	inactive
Cc1ccccc1-n1nc(-c2ccc(N)cc2)cc1N	inactive
CC(=O)N(Cc1ccc(Cl)cc1)c1cnccn1	inactive
NCCCC[C@H]1CN=C(N)N1CCC12CC3CC(CC(C3)C1)C2	inactive
CCN(c1ccc(OCC(=O)OCC(=O)Nc2ccc(F)c(F)c2F)cc1)S(=O)(=O)c1ccccc1	inactive
COc1ccc2nc(SCC(=O)N(C)C3CCCCC3)c(C#N)cc2c1	inactive
CC1CCC(NC(=O)C2c3ccccc3C(=O)N2Cc2cccs2)CC1 (stereo unspecified)	inactive
Cc1ccc(Nc2nc(CSc3nnc(-c4ccc(F)cc4)n3C)cs2)cc1	inactive
CCOc1ccc(NC(=O)Nc2cccs2)cc1	inactive
CC(=O)c1sc(NC(=O)COc2ccc([N+](=O)[O-])cc2)nc1C	inactive
CCOC(=O)C1=C(C)NC(=O)NC1c1ccsc1 (stereo unspecified)	inactive
O=C1c2ccccc2C(=O)N1c1cccc(-c2csc(Nc3ccc4c(c3)OCO4)n2)c1	inactive
COC(=O)Cn1cc(C(=O)c2ccco2)c2ccccc21	inactive

Compound	outcome
COC(=O)c1sccc1NC(=O)c1csc2c1CCCC2	inactive
COCCNC(=O)CSCc1c(F)cccc1Cl	inactive
Cn1ncc(Br)c1C(=O)NCc1cccs1	inactive
CCOC(=O)c1cnc(SCC(=O)Nc2ccc(N3CCOCC3)c(Cl)c2)nc1N	inactive
CCOC(=O)N1CCC(NC(=O)CCC(=O)c2ccccc2)CC1	inactive
CNC(=O)c1ccc(-c2ccc(F)cc2)s1	inactive
CCCCOC(=O)CSc1nc2c(c(=O)[nH]c(=O)n2C)n1C/C=C(\C)Cl	inactive
CCCN(CCC)CCCNS(=O)(=O)c1ccc2c(c1)oc(=O)n2C	inactive
O=C1c2[nH]nc(-c3ccccc3O)c2C(c2ccc(F)cc2)N1Cc1ccco1 (stereo unspecified)	inactive
COc1ccc(NC(=O)CSc2nnc(-c3cccs3)n2Cc2ccco2)cc1OC	inactive
COc1ccc(OC)c(C2C=C(C34CC5CC(CC(C5)C3)C4)NC(=S)N2)c1 (stereo unspecified)	inactive
Cc1cc(C)nc(/N=C(\N)Nc2ccc(SC(F)F)cc2)n1	inactive
CCn1c(Cc2ccccc2)nnc1SCC(=O)Nc1ccc(S(N)(=O)=O)cc1	inactive
Cc1[nH][nH]c(=O)c1C(c1ccc(O)c([N+](=O)[O-])c1)c1c(C)[nH][nH]c1=O	inactive
CCCc1[nH][nH]c(=O)c1C(c1ccc(Br)cc1)C(C#N)C#N (stereo unspecified)	inactive
CN(CCC(=O)Nc1ccc(Br)cc1)Cc1ccccc1	inactive
CCCc1nc2c(o1)CC(CC(C)SCC)CC2=O (stereo unspecified)	inactive
O=C(Nc1ccc(Cl)cc1)N1CC=CCC1	inactive
C/C(=N/NC(=O)Cc1cccn1C)c1ccccc1	inactive
